The results in this text go back to PubChem BioAssay (EPA / NIEHS).

Assay [1] can be described thus: TOX21_p53_BLA_p2_viability: Viability Assessment in the Tox21 HCT-116 p53 Agonism Beta-lactamase Assay, Phase 2 (AID 2283591).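 Further: compound exposure lasted 16 h at 37 °C; actives lower the ATP signal meaning cytotoxicity.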 In a few lines: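 HCT116 p53-bla cells, 4000/well, dosed after 5 h plating (217-fold dilution of DMSO stocks) and incubated 16 h at 37C. Viability taken as cellular ATP by CellTiter-Glo luminescence after 30 min RT; signal loss marks cytotoxicity.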

Assay [2] has as its target Cellular tumor antigen p53 (Homo sapiens) (UniProt P04637). Briefly: TOX21_p53_BLA_p2_ratio: Tox21 HCT-116 p53 Agonism Beta-lactamase Assay, Ratio, Phase 2 (AID 2283592). A digest of the protocol: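 Ratio endpoint: beta-lactamase cleavage of CCF4-AM, blue (460 nm) over green (530 nm). HCT116 reporter line; 16 h treatment, 37C; substrate 2 h RT.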
The nature of assay [3]: TOX21_p53_BLA_p3_viability: Viability Assessment in the Tox21 HCT-116 p53 Agonism Beta-lactamase Assay, Phase 3 (AID 2283593).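 Further: cells exposed to compound for 16 h before reading.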 In a few lines: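 HCT116 cells, 4000/well, dosed 5 h after plating by pin transfer (217-fold dilution from DMSO stock) and incubated 16 h at 37C, 5% CO2. Viability read as ATP luminescence with CellTiter-Glo after 30 min at room temperature.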
Assay [4] has as its target Cellular tumor antigen p53 (Homo sapiens) (UniProt P04637). The assay can be described thus: TOX21_p53_BLA_p3_ratio: Tox21 HCT-116 p53 Agonism Beta-lactamase Assay, Ratio, Phase 3 (AID 2283596). In a few lines: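 Cells were seeded at 4000/well, rested 5 h at 37C, then dosed with DMSO compound solutions (217-fold dilution) for 16 h. CCF4-AM substrate was loaded for 2 h at room temperature, and the 460/530 nm emission ratio was fitted for gain of signal versus DMSO.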

Assay [5] in a line: TOX21_p53_BLA_p4_viability: Viability Assessment in the Tox21 HCT-116 p53 Agonism Beta-lactamase Assay, Phase 4 (AID 2283597).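 Further: hits lower the luminescence signal meaning cytotoxicity.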 In a few lines:
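Cytotoxicity was inferred from loss of CellTiter-Glo luminescence. HCT116 cells had been dosed with compounds after 5 h plating, incubated 16 h at 37C and 5% CO2, and exposed to the CCF4-AM substrate for 2 h.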

Assay [6] addresses Cellular tumor antigen p53 (Homo sapiens) (UniProt P04637). Briefly: TOX21_p53_BLA_p5_ratio: Tox21 HCT-116 p53 Agonism Beta-lactamase Assay, Ratio, Phase 5 (AID 2283599). In a few lines:
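HCT-116 p53-bla cells (4000/well) plated 5 h, dosed with compound (217-fold DMSO dilution) for 16 h at 37 C; CCF4-AM substrate 2 h at room temperature. Activity is the 460/530 nm emission ratio (405 nm excitation), fitted in gain-of-signal direction versus DMSO.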

Assay [7] can be described thus: TOX21_p53_BLA_p5_viability: Viability Assessment in the Tox21 HCT-116 p53 Agonism Beta-lactamase Assay, Phase 5 (AID 2283600). A digest of the protocol: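 Luciferase-coupled ATP quantitation of cells treated for 16 h (37C, 5% CO2) with test chemicals delivered in DMSO via a 217-fold dilution; 4000 cells/well; reagent incubated 30 min at room temperature before luminescence reading.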

The target of assay [8] is Cellular tumor antigen p53 (Homo sapiens) (UniProt P04637). Briefly: TOX21_p53_BLA_p4_ratio: Tox21 HCT-116 p53 Agonism Beta-lactamase Assay, Ratio, Phase 4 (AID 2283601). A digest of the protocol: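 HCT-116 p53 beta-lactamase reporter cells (4000/well) preincubated 5 h, then compound (217-fold dilution of DMSO stock) for 16 h at 37C. CCF4-AM substrate added 2 h at room temperature; 460/530 nm emission ratio fitted upward versus DMSO.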

SMILES strings stand for the structures. Inconclusive results are not listed. Active and inactive are the calls of the source. How the source made its calls: active means hit-call score of the fitted dose curve at least 0.9, where 1 is the maximum; inconclusive means response in the unintended direction; inactive means score below 0.9.

Chain of Cellular tumor antigen p53 (Homo sapiens) (P04637 whole entry, looked up): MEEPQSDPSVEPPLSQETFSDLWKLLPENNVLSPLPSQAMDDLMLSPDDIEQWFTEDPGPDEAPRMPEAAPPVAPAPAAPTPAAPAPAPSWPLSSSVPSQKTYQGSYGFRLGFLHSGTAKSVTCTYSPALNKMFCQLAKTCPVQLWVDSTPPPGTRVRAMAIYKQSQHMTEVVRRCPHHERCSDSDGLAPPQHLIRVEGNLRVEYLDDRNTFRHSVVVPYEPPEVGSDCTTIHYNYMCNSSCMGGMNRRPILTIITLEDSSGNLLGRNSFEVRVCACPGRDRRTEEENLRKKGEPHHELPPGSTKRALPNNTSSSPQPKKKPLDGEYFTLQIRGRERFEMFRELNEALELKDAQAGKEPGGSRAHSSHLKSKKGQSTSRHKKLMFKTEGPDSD

`C[C@]12CC[C@H](O)C[C@H]1CC[C@@H]1[C@@H]2CC[C@]2(C)[C@@H](c3ccc(=O)oc3)C[C@H]3O[C@]132`: the AC50 in assay [1] is 0.859 µM (active); in assay [3] it was 0.978 µM (active); in assay [5] it was 1.23 µM (active); in assay [7] it was 1.04 µM (active). Besides, the outcome in assay [2], in assay [4], in assay [6] and in assay [8] was inactive.
Take `CCC(C)(S(=O)(=O)CC)S(=O)(=O)CC`: the result in assay [1], in assay [2], in assay [3], in assay [4], in assay [5] and in assay [6] was inactive. The outcome in assay [7] and in assay [8] was inactive.
As for `Oc1c(Br)c(Br)c(Br)c(Br)c1Br`, the outcome in assay [1], in assay [3], in assay [5], in assay [6], in assay [7] and in assay [8] was inactive. Also, the figures for the AC50 in assay [2] and in assay [4] were 1.56 µM (active) and 0.886 µM (active), respectively.
Turning to `O=P1(N(CCCl)CCCl)NC(OO)CCO1` (configuration not stated), the molecule was classed as inactive in assay [1], in assay [2], in assay [3], in assay [4], in assay [5] and in assay [6]. Also, the call in assay [7] and in assay [8] was inactive.
As to `[H+].[H+].[Hg+2].[O-]B([O-])[O-].[c-]1ccccc1`, the half-maximal activity concentration (AC50) is 7.89 µM (active) in assay [1]; 1.73 µM (active) in assay [2]; 0.975 µM (active) in assay [3]; 1.17 µM (active) in assay [4]; 8.43 µM (active) in assay [5]; 5.39 µM (active) in assay [6]. For the same molecule, the results for the AC50 in assay [7] and in assay [8] were 4.94 µM (active) and 18.3 µM (active), respectively.
Regarding `BrCC(Br)C1CCC(Br)C(Br)C1` (configuration not stated), the outcome in assay [1], in assay [2], in assay [3], in assay [4], in assay [5] and in assay [6] was inactive. In addition, the call in assay [7] and in assay [8] was inactive.
On to `[O]=[Cd]`, for which the result in assay [1], in assay [2], in assay [3], in assay [4], in assay [5] and in assay [6] was inactive. For the same molecule, the call in assay [7] and in assay [8] was inactive.
Take `O=c1ccc2cc(O[C@@H]3O[C@H](CO)[C@@H](O)[C@H](O)[C@H]3O)c(O)cc2o1`: the outcome in assay [1], in assay [3], in assay [5] and in assay [7] was inactive. Besides, the AC50 was 10.3 µM (active) in assay [2], 12 µM (active) in assay [4], 10.3 µM (active) in assay [6] and 10.9 µM (active) in assay [8].
With `CN[C@@]1(c2ccccc2Cl)CCCCC1=O`, the call in assay [1], in assay [2], in assay [3], in assay [4], in assay [5] and in assay [6] was inactive. Further, the result in assay [7] and in assay [8] was inactive.
For `O=C(O)C(Cl)Br` (configuration not stated), the call in assay [1], in assay [2], in assay [3], in assay [4], in assay [5] and in assay [6] was inactive. Also, the outcome in assay [7] and in assay [8] was inactive.
Take `OC(O)C(Cl)(Cl)Cl`: the call in assay [1], in assay [2], in assay [3], in assay [4], in assay [5] and in assay [6] was inactive. Further, the call in assay [7] and in assay [8] was inactive.
Consider `Oc1ccc(C(=C(Cl)Cl)c2ccc(O)cc2)cc1`, for which the molecule was classed as inactive in assay [1], in assay [3], in assay [4], in assay [6] and in assay [7]. The half-maximal activity concentration (AC50) in assay [2] was 41.2 µM (active); in assay [5] it was 77.7 µM (active); in assay [8] it was 72.4 µM (active).
For the molecule `CC(=O)C=Cc1ccc2c(c1)OCO2`, the molecule was classed as inactive in assay [1], in assay [3], in assay [5] and in assay [7]. Moreover, the AC50 in assay [2] is 18.1 µM (active); in assay [4], 62.8 µM (active); in assay [6], 71 µM (active); in assay [8], 51.2 µM (active).
Take `CC(O)C(=O)[O][Hg][c]1ccccc1` (configuration not stated): the AC50 is 2.69 µM (active) in assay [1]; 9.88 µM (active) in assay [2]; 0.648 µM (active) in assay [3]; 2.21 µM (active) in assay [4]; 3.87 µM (active) in assay [5]; 2.92 µM (active) in assay [6]. For the same molecule, the AC50 in assay [7] is 1.59 µM (active); in assay [8], 5.92 µM (active).
For the molecule `C[C@H]1CC[C@]2(NC1)O[C@H]1C[C@H]3[C@@H]4CC[C@H]5C[C@@H](O[C@@H]6O[C@H](CO)[C@H](O[C@@H]7O[C@H](CO)[C@@H](O)[C@H](O[C@@H]8OC[C@@H](O)[C@H](O)[C@H]8O)[C@H]7O[C@@H]7O[C@H](CO)[C@@H](O)[C@H](O)[C@H]7O)[C@H](O)[C@H]6O)CC[C@]5(C)[C@H]4CC[C@]3(C)[C@H]1[C@@H]2C`, the AC50 in assay [1] is 4.84 µM (active); in assay [2], 31.4 µM (active); in assay [3], 5.23 µM (active); in assay [4], 29.4 µM (active); in assay [5], 4.05 µM (active); in assay [6], 30.3 µM (active). Also, the AC50 was 6.08 µM (active) in assay [7] and 24 µM (active) in assay [8].
Regarding `NCC(O)c1cccc(O)c1` (configuration not stated), the result in assay [1], in assay [2], in assay [3], in assay [4], in assay [5] and in assay [6] was inactive. Also, the molecule was classed as inactive in assay [7] and in assay [8].
With `C[C@@H](Cc1ccccc1)NCCC(c1ccccc1)c1ccccc1`, the result in assay [1], in assay [2], in assay [3], in assay [4], in assay [6] and in assay [7] was inactive. For the same molecule, in assay [8], the outcome was inactive. In addition, in assay [5], the AC50 was 12.5 µM (active).
Consider `O=[N+]([O-])c1ccccc1CCl`, for which the result in assay [1], in assay [2], in assay [3], in assay [4], in assay [5] and in assay [6] was inactive. Further, the call in assay [7] and in assay [8] was inactive.
`CN1CCN=C(c2ccccc2)c2cc(Cl)ccc21`: the molecule was classed as inactive in assay [1], in assay [3], in assay [4] and in assay [5]. In addition, the AC50 was 0.000141 µM (active) in assay [2], 0.000104 µM (active) in assay [6], 0.000386 µM (active) in assay [7] and 2.67e-05 µM (active) in assay [8].

Broadly, the AC50 is the concentration at which the activity in the assay is half-maximal.
